The supplement of paper PMC8728848
The entries come from a sample that favours the strongest signals as a whole.

Tests used:
Experiment in all cases: glycan array binding signal (z-score within array); higher = stronger binding
Conditions in all cases: glycan notation: IUPAC condensed, linker removed
[1] = biological target: GlcNAc(b1-4)GlcNAc(b1-4)GlcNAc(b1-4)GlcNAc(b1-4)GlcNAc(b1-4)GlcNAc
Method in brief: (§1)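 Glycan array binding is given as a within-array Z-score, which can be read as non-binding when negative. The arrays, 3228 of them, came from the Consortium for Functional Glycomics database and were retained only where the protein sequence was available. Z-scores were averaged across arrays of the same protein sequence at different concentrations or buffers and across linkers.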

Kdn(a2-3)Gal(b1-3)GalNAc = biological target: Kdn(a2-3)Gal(b1-3)GalNAc
Method in brief: as §1

[2] = biological target: Man(a1-2)Man(a1-3)[Man(a1-2)Man(a1-6)]Man(a1-6)[Man(a1-2)Man(a1-2)Man(a1-3)]Man(b1-4)GlcNAc(b1-4)GlcNAc
Method in brief: as §1

MurNAc(b1-4)GlcNAc = biological target: MurNAc(b1-4)GlcNAc
Method in brief: as §1

Neu5Ac(a2-3)Gal(b1-4)Glc = biological target: Neu5Ac(a2-3)Gal(b1-4)Glc
Method in brief: as §1

[3] = biological target: Neu5Ac(a2-3)Gal(b1-4)GlcNAc(b1-2)Man
Method in brief: as §1

[4] = biological target: Neu5Ac(a2-3)Gal(b1-4)GlcNAc(b1-2)Man(a1-3)[Neu5Ac(a2-3)Gal(b1-4)GlcNAc(b1-2)Man(a1-6)]Man(b1-4)GlcNAc(b1-4)[Fuc(a1-6)]GlcNAc
Method in brief: as §1

[5] = biological target: Neu5Ac(a2-3)Gal(b1-4)GlcNAc(b1-3)Gal
Method in brief: as §1

[6] = biological target: Neu5Ac(a2-3)Gal(b1-4)GlcNAc(b1-3)Gal(b1-4)GlcNAc(b1-3)Gal(b1-4)GlcNAc(b1-2)Man(a1-3)[Neu5Ac(a2-3)Gal(b1-4)GlcNAc(b1-3)Gal(b1-4)GlcNAc(b1-3)Gal(b1-4)GlcNAc(b1-2)Man(a1-6)]GalNAc
Method in brief: as §1

[7] = biological target: Neu5Ac(a2-3)Gal(b1-4)GlcNAc(b1-3)Gal(b1-4)[Fuc(a1-3)]GlcNAc
Method in brief: as §1

[8] = biological target: Neu5Ac(a2-3)Gal(b1-4)[Fuc(a1-3)]GlcNAc(b1-3)Gal(b1-4)GlcNAc
Method in brief: as §1

Neu5Ac(a2-3)GalNAc = biological target: Neu5Ac(a2-3)GalNAc
Method in brief: as §1

[9] = biological target: Neu5Ac(a2-6)Gal(b1-4)GlcNAc(b1-2)Man(a1-3)[GlcNAc(b1-4)][Neu5Ac(a2-6)Gal(b1-4)GlcNAc(b1-2)Man(a1-6)]Man(b1-4)GlcNAc(b1-4)GlcNAc
Method in brief: as §1

[10] = biological target: Neu5Ac(a2-6)Gal(b1-4)GlcNAc(b1-2)Man(a1-3)[Man(a1-6)]Man(b1-4)GlcNAc(b1-4)GlcNAc
Method in brief: as §1

[11] = biological target: Neu5Ac(a2-6)GlcNAc(b1-4)GlcNAc
Method in brief: as §1

[12] = biological target: Neu5Ac(a2-8)Neu5Ac(a2-3)[Gal(b1-3)GalNAc(b1-4)]Gal(b1-4)Glc
Method in brief: as §1

[13] = biological target: Neu5Ac(a2-8)Neu5Ac(a2-8)Neu5Ac(a2-8)Neu5Ac(a2-3)[GalNAc(b1-4)]Gal(b1-4)Glc
Method in brief: as §1

[14] = biological target: Neu5Ac(b2-6)Gal(b1-4)GlcNAc
Method in brief: as §1

[15] = biological target: Neu5Gc(a2-6)Gal(b1-4)GlcNAc
Method in brief: as §1

[16] = biological target: Neu5Gc(a2-8)Neu5Gc(a2-3)Gal(b1-4)GlcNAc
Method in brief: as §1

[17] = biological target: Neu5Gc(a2-8)Neu5Gc(a2-3)Gal(b1-4)GlcNAc(b1-3)Gal(b1-4)GlcNAc
Method in brief: as §1

[18] = biological target: Fuc(a1-2)Gal(b1-3)GalNAc(a1-3)[Fuc(a1-2)]Gal(b1-4)Glc
Method in brief: as §1

[19] = biological target: Fuc(a1-2)Gal(b1-3)[Fuc(a1-4)]GlcNAc
Method in brief: as §1

[20] = biological target: Fuc(a1-2)[Gal(a1-3)]Gal(b1-3)GlcNAc(b1-2)Man(a1-3)[Fuc(a1-2)[Gal(a1-3)]Gal(b1-3)GlcNAc(b1-2)Man(a1-6)]Man(b1-4)GlcNAc(b1-4)[Fuc(a1-6)]GlcNAc
Method in brief: as §1

[21] = biological target: Fuc(a1-2)[Gal(a1-3)]Gal(b1-3)GlcNAc(b1-6)GalNAc
Method in brief: as §1

[22] = biological target: Fuc(a1-2)[Gal(a1-3)]Gal(b1-4)GlcNAc(b1-3)[Fuc(a1-2)[Gal(a1-3)]Gal(b1-4)GlcNAc(b1-6)]GalNAc
Method in brief: as §1

[23] = biological target: Fuc(a1-2)[Gal(a1-3)]Gal(b1-4)[Fuc(a1-3)]GlcNAc(b1-3)GalNAc
Method in brief: as §1

[24] = biological target: Fuc(a1-2)[GalNAc(a1-3)]Gal(b1-3)GlcNAc(b1-6)GalNAc
Method in brief: as §1

[25] = biological target: Fuc(a1-2)[GalNAc(a1-3)]Gal(b1-4)[Fuc(a1-3)]GlcNAc(b1-3)GalNAc
Method in brief: as §1

Fuc(a1-3)GlcNAc = biological target: Fuc(a1-3)GlcNAc
Method in brief: as §1

[26] = biological target: Fuc(a1-3)[Gal(b1-4)]GlcNAc(b1-2)Man
Method in brief: as §1

[27] = biological target: Fuc(a1-3)[Gal(b1-4)]GlcNAc(b1-3)Gal(b1-3)[Fuc(a1-4)]GlcNAc
Method in brief: as §1

Fuc(a1-4)GlcNAc = biological target: Fuc(a1-4)GlcNAc
Method in brief: as §1

[28] = biological target: Gal(a1-4)Gal(b1-3)GlcNAc(b1-2)Man(a1-3)[Gal(a1-4)Gal(b1-3)GlcNAc(b1-2)Man(a1-6)]Man(b1-4)GlcNAc(b1-4)GlcNAc
Method in brief: as §1

[29] = biological target: Gal(a1-4)Gal(b1-4)GlcNAc(b1-3)Gal(b1-4)Glc
Method in brief: as §1

[30] = biological target: Gal(b1-3)GalNAc(b1-4)[Neu5Ac(a2-3)]Gal(b1-4)Glc
Method in brief: as §1

[31] = biological target: Gal(b1-3)GlcNAc(b1-2)Man(a1-3)[Gal(b1-3)GlcNAc(b1-2)Man(a1-6)]Man(b1-4)GlcNAc(b1-4)[Fuc(a1-6)]GlcNAc
Method in brief: as §1

[32] = biological target: Gal(b1-3)[Fuc(a1-4)]GlcNAc(b1-2)Man
Method in brief: as §1

[33] = biological target: Gal(b1-4)GalNAc(b1-3)[Fuc(a1-2)]Gal(b1-4)GlcNAc
Method in brief: as §1

[34] = biological target: Gal(b1-4)GlcNAc(b1-2)[Gal(b1-4)GlcNAc(b1-6)]Man(a1-6)[GlcNAc(b1-4)][Gal(b1-4)GlcNAc(b1-2)[Gal(b1-4)GlcNAc(b1-4)]Man(a1-3)]Man(b1-4)GlcNAc(b1-4)[Fuc(a1-6)]GlcNAc
Method in brief: as §1

[35] = biological target: Gal(b1-4)GlcNAc(b1-3)Gal(b1-4)GlcNAc(b1-3)Gal(b1-4)GlcNAc(b1-2)Man(a1-3)[Gal(b1-4)GlcNAc(b1-3)Gal(b1-4)GlcNAc(b1-3)Gal(b1-4)GlcNAc(b1-2)Man(a1-6)]Man(b1-4)GlcNAc(b1-4)[Fuc(a1-6)]GlcNAc
Method in brief: as §1

[36] = biological target: Gal(b1-4)GlcNAc(b1-3)Gal(b1-4)GlcNAc(b1-3)Gal(b1-4)GlcNAc(b1-3)Gal(b1-4)GlcNAc(b1-2)Man(a1-3)[Gal(b1-4)GlcNAc(b1-3)Gal(b1-4)GlcNAc(b1-3)Gal(b1-4)GlcNAc(b1-3)Gal(b1-4)GlcNAc(b1-2)Man(a1-6)]Man(b1-4)GlcNAc(b1-4)[Fuc(a1-6)]GlcNAc
Method in brief: as §1

[37] = biological target: Gal(b1-4)GlcNAc(b1-6)GalNAc
Method in brief: as §1

Gal3S(b1-3)GlcNAc = biological target: Gal3S(b1-3)GlcNAc
Method in brief: as §1

[38] = biological target: Gal3S(b1-4)[Fuc(a1-3)]Glc6S
Method in brief: as §1

GalNAc(a1-3)Gal = biological target: GalNAc(a1-3)Gal
Method in brief: as §1

GalNAc(b1-3)GlcNAc = biological target: GalNAc(b1-3)GlcNAc
Method in brief: as §1

GalNAc(b1-4)GlcNAc = biological target: GalNAc(b1-4)GlcNAc
Method in brief: as §1

GalNAc4S6S(b1-4)GlcNAc = biological target: GalNAc4S6S(b1-4)GlcNAc
Method in brief: as §1

[39] = biological target: Glc(a1-6)Glc(a1-6)Glc(a1-6)Glc
Method in brief: as §1

[40] = biological target: GlcNAc(a1-4)Gal(b1-4)GlcNAc(b1-3)Gal(b1-4)GlcNAc
Method in brief: as §1

B1: Vd2LysM (Verticillium dahliae) (protein)
chain: YRRTCSHTGKGEGWYIIRRGDNFNAVAADFCTSTNVLTEWNHISTITDNMVNTKIKVPCRWNAGKQRDCLKDQKSSNGWYHIVSGDELKDIAYDFCTTSGSLAGMNGISNPDYIKANTDIVVPCSWN
glycan array binding signal (z-score) [1]: 4.42 | glycan array binding signal (z-score) (Kdn(a2-3)Gal(b1-3)GalNAc): 1.25 | glycan array binding signal (z-score) [2]: 2.21 | glycan array binding signal (z-score) (MurNAc(b1-4)GlcNAc): -0.26 | glycan array binding signal (z-score) (Neu5Ac(a2-3)Gal(b1-4)Glc): 0.49 | glycan array binding signal (z-score) [3]: -0.481 | glycan array binding signal (z-score) [4]: 1.14 | glycan array binding signal (z-score) [5]: -0.599 | glycan array binding signal (z-score) [6]: 2.35 | glycan array binding signal (z-score) [7]: -0.732 | glycan array binding signal (z-score) [8]: -0.125 | glycan array binding signal (z-score) (Neu5Ac(a2-3)GalNAc): 0.096 | glycan array binding signal (z-score) [9]: -0.761 | glycan array binding signal (z-score) [10]: -0.322 | glycan array binding signal (z-score) [11]: 0.619 | glycan array binding signal (z-score) [12]: 0.198 | glycan array binding signal (z-score) [13]: 1.71 | glycan array binding signal (z-score) [14]: 0.512 | glycan array binding signal (z-score) [15]: 0.437 | glycan array binding signal (z-score) [16]: 2.17 | glycan array binding signal (z-score) [17]: 0.317

B2: AidA (Burkholderia cenocepacia) (protein)
chain: MSRVTDVLVSFDTETILKKYPNPSKNPAAPTLIDWRYVYMVTNQDNVISGQAGGELDLKAQVGDLIRWRETSLSLGFENQVVFYKFIGNVGNDLISTPTPRVAEASIPVPNTSKPEVPTCQKVANYYWSSECLKVGRVTYHFQFQIIDRNCQSQGCFSWDPFISIHN
glycan array binding signal (z-score) [18]: -0.374 | glycan array binding signal (z-score) [19]: -0.268 | glycan array binding signal (z-score) [20]: 1.35 | glycan array binding signal (z-score) [21]: 0.594 | glycan array binding signal (z-score) [22]: 0.451 | glycan array binding signal (z-score) [23]: -0.44 | glycan array binding signal (z-score) [24]: 1.7 | glycan array binding signal (z-score) [25]: 19.7 | glycan array binding signal (z-score) (Fuc(a1-3)GlcNAc): -0.017 | glycan array binding signal (z-score) [26]: 0.556 | glycan array binding signal (z-score) [27]: -0.459 | glycan array binding signal (z-score) (Fuc(a1-4)GlcNAc): 3.1 | glycan array binding signal (z-score) [28]: 0.346 | glycan array binding signal (z-score) [29]: -0.277 | glycan array binding signal (z-score) [30]: 0.172 | glycan array binding signal (z-score) [31]: -0.149 | glycan array binding signal (z-score) [32]: -0.108 | glycan array binding signal (z-score) [33]: -0.557 | glycan array binding signal (z-score) [34]: -0.272 | glycan array binding signal (z-score) [35]: 1.44 | glycan array binding signal (z-score) [36]: 0.416 | glycan array binding signal (z-score) [37]: -0.507 | glycan array binding signal (z-score) (Gal3S(b1-3)GlcNAc): 2.41 | glycan array binding signal (z-score) [38]: 2.38 | glycan array binding signal (z-score) (GalNAc(a1-3)Gal): 0.384 | glycan array binding signal (z-score) (GalNAc(b1-3)GlcNAc): -0.115 | glycan array binding signal (z-score) (GalNAc(b1-4)GlcNAc): 1.43 | glycan array binding signal (z-score) (GalNAc4S6S(b1-4)GlcNAc): -0.374 | glycan array binding signal (z-score) [39]: -0.597 | glycan array binding signal (z-score) [40]: 0.177
